Source: PubChem BioAssay (NCI)
Compounds without any hit were thinned out: in the full panel of roughly 83,000, 20% have a hit.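 Single-concentration screen, 48 h exposure, 96-well plates. Endpoint: percent growth. Below 10 = active.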 Active and inactive are the calls of the source.

What was measured:
Assay in all cases: NCI-60 one-dose screen, 48 h (100 = growth as untreated, 0 = no growth, -100 = all killed)
HT29 colon = details: 10 µM unless noted
SNB-75 CNS = details: 10 µM unless noted
SNB-19 CNS = details: 10 µM unless noted
U251 CNS = details: 10 µM unless noted
PC-3 prostate = details: 10 µM unless noted
SK-MEL-5 melanoma = details: 10 µM unless noted
UACC-62 melanoma = details: 10 µM unless noted
LOX IMVI melanoma = details: 10 µM unless noted
SK-MEL-28 melanoma = details: 10 µM unless noted
SK-MEL-2 melanoma = details: 10 µM unless noted
EKVX NSCLC = details: 10 µM unless noted
SN12C renal = details: 10 µM unless noted
UO-31 renal = details: 10 µM unless noted
TK-10 renal = details: 10 µM unless noted
ACHN renal = details: 10 µM unless noted
CAKI-1 renal = details: 10 µM
A498 renal = details: 10 µM unless noted
CCRF-CEM leukemia = details: 10 µM unless noted
MOLT-4 leukemia = details: 10 µM unless noted

Measured: growth

N=c1c2cc(-c3ccccc3)oc2ncn1/N=C/c1ccccc1
inactive: HT29 colon 73.6% | SNB-75 CNS 67% | SNB-19 CNS 87.5% | U251 CNS 84.7% | PC-3 prostate 71.9% | SK-MEL-5 melanoma 90.8% | UACC-62 melanoma 47.6% | LOX IMVI melanoma 66.3% | SK-MEL-28 melanoma 83.4% | SK-MEL-2 melanoma 97.2% | EKVX NSCLC 86.5% | SN12C renal 86.1% | UO-31 renal 85.6% | TK-10 renal 80.3% | ACHN renal 75.1% | CAKI-1 renal 67.5% | A498 renal 77.8% | CCRF-CEM leukemia 64% | MOLT-4 leukemia 65.3%

Oc1ccc(CSc2nnc(-c3ccccc3)n2-c2ccccc2)c2cccnc12
active: SK-MEL-5 melanoma -22% | UACC-62 melanoma -34.1% | LOX IMVI melanoma 5.5% | UO-31 renal -19.8% | ACHN renal 6.88% | CCRF-CEM leukemia 9.93%
inactive: HT29 colon 52.4% | SNB-19 CNS 12.6% | U251 CNS 12.8% | PC-3 prostate 23% | SK-MEL-28 melanoma 17.7% | SK-MEL-2 melanoma 30.8% | EKVX NSCLC 18.5% | SN12C renal 19.5% | TK-10 renal 27.3% | CAKI-1 renal 10.5% | A498 renal 12.7% | MOLT-4 leukemia 15.6%

O=S(=O)(Nc1cc(Cl)c(F)c(Cl)c1)c1ccc(-c2cnc(C3CC3)o2)cc1
inactive: HT29 colon 13.4% | SNB-19 CNS 44.3% | U251 CNS 30.4% | PC-3 prostate 25.2% | SK-MEL-5 melanoma 28.8% | UACC-62 melanoma 42.6% | LOX IMVI melanoma 43.2% | SK-MEL-28 melanoma 66.7% | SK-MEL-2 melanoma 51.9% | EKVX NSCLC 47.6% | SN12C renal 48.7% | UO-31 renal 56.8% | TK-10 renal 72.5% | ACHN renal 49.4% | CAKI-1 renal 12% | A498 renal 15.5% | CCRF-CEM leukemia 20.7% | MOLT-4 leukemia 38%
active: SNB-75 CNS -4.2%

CCN1CCN(Cc2ccc(C(=O)Nc3nc4ccc(Oc5ccnc(C(=O)NC)c5)cc4s3)cc2C(F)(F)F)CC1
active: HT29 colon 3.42% | LOX IMVI melanoma -11.8% | SK-MEL-28 melanoma -66.5%
inactive: SNB-75 CNS 75.9% | SNB-19 CNS 66.6% | U251 CNS 41.9% | PC-3 prostate 46.1% | SK-MEL-5 melanoma 17.7% | UACC-62 melanoma 24.6% | EKVX NSCLC 52.4% | SN12C renal 77.4% | UO-31 renal 33.2% | TK-10 renal 91.6% | ACHN renal 57.4% | CAKI-1 renal 47.2% | A498 renal 74.1% | CCRF-CEM leukemia 60.6%

COC1=C(c2ccccc2)C(=O)C(OC)=C(c2ccccc2)C1=O
inactive: HT29 colon 95% | SNB-75 CNS 56% | SNB-19 CNS 101% | U251 CNS 91.6% | PC-3 prostate 96.2% | SK-MEL-5 melanoma 103% | UACC-62 melanoma 97.1% | LOX IMVI melanoma 95.2% | SK-MEL-28 melanoma 117% | SK-MEL-2 melanoma 101% | EKVX NSCLC 99% | SN12C renal 102% | UO-31 renal 89.8% | TK-10 renal 107% | ACHN renal 117% | A498 renal 89.7% | CCRF-CEM leukemia 10.9%
active: MOLT-4 leukemia -7.74%

Cc1ccc(S(=O)(=O)N/N=C/c2cn(-c3ccc(F)cc3)nc2-c2ccc(S(C)(=O)=O)cc2)cc1
inactive: HT29 colon 105% | SNB-75 CNS 110% | SNB-19 CNS 97.1% | U251 CNS 101% | PC-3 prostate 95.4% | SK-MEL-5 melanoma 102% | UACC-62 melanoma 91.6% | LOX IMVI melanoma 100% | SK-MEL-28 melanoma 106% | SK-MEL-2 melanoma 102% | EKVX NSCLC 96.6% | SN12C renal 99.8% | UO-31 renal 89.8% | TK-10 renal 103% | ACHN renal 102% | CAKI-1 renal 98% | A498 renal 87.5% | CCRF-CEM leukemia 103% | MOLT-4 leukemia 106%

COc1ccc(N2CCN(C(=O)CSc3ccc(-c4nc5cc(C)c(C)cc5[nH]4)cn3)CC2)cc1
inactive: HT29 colon 85.7% | U251 CNS 95.9% | PC-3 prostate 56.4% | UACC-62 melanoma 45.3% | LOX IMVI melanoma 56.8% | SK-MEL-28 melanoma 74.4% | SK-MEL-2 melanoma 87.1% | EKVX NSCLC 53.3% | SN12C renal 83.2% | UO-31 renal 65.1% | TK-10 renal 101% | ACHN renal 77.5% | CAKI-1 renal 73.4% | A498 renal 90.9% | CCRF-CEM leukemia 18.4%
active: SK-MEL-5 melanoma 3.13% | MOLT-4 leukemia 6.92%

COc1ccc2c(C3=C(c4c[nH]c5ccccc45)C(=O)N(O)C3=O)coc2c1
inactive: HT29 colon 95.4% | SNB-75 CNS 105% | SNB-19 CNS 95.1% | U251 CNS 98% | PC-3 prostate 81.2% | SK-MEL-5 melanoma 94.5% | UACC-62 melanoma 80.4% | LOX IMVI melanoma 52.2% | SK-MEL-28 melanoma 110% | EKVX NSCLC 77% | SN12C renal 101% | UO-31 renal 58.2% | TK-10 renal 144% | ACHN renal 94.2% | CAKI-1 renal 90.2% | A498 renal 85% | CCRF-CEM leukemia 26.9%

C/C(=C(/C)C1CC1CCN(C(=O)c1ccc([N+](=O)[O-])cc1)S(=O)(=O)c1ccc(C)cc1)C1CCCCC1 (stereo not given)
inactive: HT29 colon 99.2% | SNB-75 CNS 106% | SNB-19 CNS 92.5% | U251 CNS 94.7% | PC-3 prostate 85.4% | SK-MEL-5 melanoma 99.4% | UACC-62 melanoma 79.7% | LOX IMVI melanoma 93.9% | SK-MEL-28 melanoma 101% | EKVX NSCLC 82.4% | SN12C renal 91.8% | UO-31 renal 92.2% | TK-10 renal 108% | ACHN renal 99% | CAKI-1 renal 84.9% | A498 renal 105% | CCRF-CEM leukemia 93.6% | MOLT-4 leukemia 80.3%

COc1ccccc1N1CCN(C2=NN=C(c3cccc(Cl)c3)c3ccccc3C2)CC1
active: HT29 colon -3.52% | SK-MEL-5 melanoma -6.03% | SK-MEL-2 melanoma 0.738% | A498 renal -16.6%
inactive: SNB-75 CNS 19.7% | SNB-19 CNS 41.2% | U251 CNS 20.7% | PC-3 prostate 23.5% | UACC-62 melanoma 31.6% | LOX IMVI melanoma 24.8% | SK-MEL-28 melanoma 60.7% | EKVX NSCLC 40.9% | SN12C renal 21.2% | UO-31 renal 24% | TK-10 renal 27.8% | ACHN renal 28.5% | CAKI-1 renal 29.7% | CCRF-CEM leukemia 10.1% | MOLT-4 leukemia 17.6%

CCOC(=O)Nc1ccc(-c2nc(-c3cccc(O)c3)c(-c3ccnc(Br)c3)[nH]2)cc1
inactive: HT29 colon 34.3% | SNB-75 CNS 14.7% | SNB-19 CNS 44.7% | U251 CNS 29.6% | SK-MEL-5 melanoma 23.6% | UACC-62 melanoma 24.3% | LOX IMVI melanoma 14.5% | SK-MEL-28 melanoma 46.9% | SK-MEL-2 melanoma 34.4% | EKVX NSCLC 44.2% | SN12C renal 44.7% | UO-31 renal 31.3% | TK-10 renal 41.9% | ACHN renal 36.5% | CAKI-1 renal 27.3% | A498 renal 49.4% | CCRF-CEM leukemia 22.9%
active: PC-3 prostate 4.92% | MOLT-4 leukemia 2.17%
